Holding throughout (conditions): 20 µM
For assay [1], the system named is Salmonella enterica typhimurium. Briefly: growth AUC normalised to DMSO control (fraction of control); higher = less growth inhibition, active = hit call of the paper. The gist of the method: (§1)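 Hemin and NAD were added to the medium for Haemophilus parainfluenzae. All pathogens, after two anaerobic passages, were inoculated at a starting OD578 of 0.01 into pre-reduced mGAM plates with 20 μM compound and 1% DMSO under breathable seals, and OD578 was read hourly for 24 h in three biological replicates. AUC of each growth curve was obtained with the trapezoidal rule up to the exponential-to-stationary transition and normalised to DMSO controls from the same plate.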

Assay [2] relates to Shigella flexneri. The assay is described as above. The method in brief:
as §1

For assay [3], the system named is Vibrio cholerae. The description is as above. The gist of the method:
as §1

Assay [4] deals with Yersinia pseudotuberculosis. The description is as above. The gist of the method: as §1
In assay [5] the test system is P. vulgatus RND KO. Nature of the assay: growth AUC normalised to DMSO control (median) (fraction of control); higher = less growth inhibition, active = hit call of the paper. The method in brief: (§2)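 Strains were passaged twice overnight without oxygen, then grown in mGAM in 96-well plates with each approved-drug library compound at 20 μM and 1% DMSO, starting at OD578 0.01. OD578 was read hourly for 24 h inside an anaerobic incubator. Curves were truncated at entry into stationary phase, and the trapezoidal-rule area under the curve was normalised to same-plate vehicle wells. The value is the median across three biological replicates.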

In assay [6] the test system is P. vulgatus WT. Described as above. The method in brief: as §2
Assay [7] deals with S. enterica typhimurium WT. Described as above. The method in brief:
as §2

The subject of assay [8] is S. enterica typhimurium tolC KO. The description is as above. The method in brief: as §2

Counter-ions that a name gives are not always drawn. Values without a mark were called inactive.
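Wherever growth AUC normalised to DMSO control (median) is given: active when median AUC fell below 0.1.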

`COc1ccccc1N1CCN(CCCNc2cc(=O)n(C)c(=O)n2C)CC1` [Urapidil hydrochloride]: the “growth AUC normalised to DMSO control” value is 1.01 in assay [1]; 0.992 in assay [2]; 0.984 in assay [3]; 1 in assay [4]; 0.976 in assay [5]; 0.976 in assay [6]. Moreover, the figures for the “growth AUC normalised to DMSO control” value in assay [7] and in assay [8] were 1 and 0.992, respectively.

On to `NC[C@H]1O[C@H](O[C@H]2[C@H](O[C@@H]3O[C@H](CO)[C@@H](O)[C@H]3O)[C@@H](O)[C@H](N)C[C@@H]2N)[C@H](N)[C@@H](O)[C@@H]1O` [Ribostamycin sulfate salt], for which the “growth AUC normalised to DMSO control” value is 0.981 in assay [1]; 0.918 in assay [2]; 0.974 in assay [3]; 0.995 in assay [4]; 0.988 in assay [5]; 0.986 in assay [6]. Further, the “growth AUC normalised to DMSO control” value was 0.98 in assay [7] and 0.99 in assay [8].

As for `Nc1ncnc2c1ncn2C1OC(COP(=O)(O)O)C(O)C1O` (centres undefined) [Adenosine 5'-monophosphate monohydrate], the “growth AUC normalised to DMSO control” value in assay [1] was 0.999; in assay [2], 0.986; in assay [3], 0.981; in assay [4], 1; in assay [5], 0.977; in assay [6] it was 0.984. The “growth AUC normalised to DMSO control” value in assay [7] is 0.992; in assay [8], 0.995.

Regarding `O=C(CCNNC(=O)c1ccncc1)NCc1ccccc1` [Nialamide], the “growth AUC normalised to DMSO control” value was 0.997 in assay [1]; 1.02 in assay [2]; 1.05 in assay [3]; 1.01 in assay [4]; 0.995 in assay [5]; 1.04 in assay [6]. Further, the “growth AUC normalised to DMSO control” value in assay [7] was 0.999; in assay [8], 1.01.

In the case of `COC(=O)C1=C(C)NC(C)=C(C(=O)OC(C)C)C1c1cccc2nonc12` (centres undefined) [Isradipine], the “growth AUC normalised to DMSO control” value in assay [1] is 1.01; in assay [2] it was 1.02; in assay [3], 1.02; in assay [4] it was 1; in assay [5], 1.02; in assay [6], 1.05. The “growth AUC normalised to DMSO control” value is 1.02 in assay [7] and 0.979 in assay [8].

As to `Clc1ccc2nsnc2c1NC1=NCCN1` [Tizanidine hydrochloride], the “growth AUC normalised to DMSO control” value in assay [1] is 0.977; in assay [2], 0.988; in assay [3], 0.993; in assay [4] it was 1; in assay [5], 0.992; in assay [6], 1. For the same compound, the “growth AUC normalised to DMSO control” value in assay [7] was 1.01; in assay [8], 0.998.

As for `C[C@H]1C[C@H]2[C@@H]3CCC4=CC(=O)C=C[C@]4(C)[C@@]3(F)[C@@H](O)C[C@]2(C)[C@@]1(O)C(=O)CO` [Betamethasone], the “growth AUC normalised to DMSO control” value is 0.985 in assay [1]; 0.957 in assay [2]; 0.979 in assay [3]; 0.988 in assay [4]; 0.986 in assay [5]; 0.98 in assay [6]. In addition, the “growth AUC normalised to DMSO control” value in assay [7] is 1; in assay [8], 0.991.

For the compound `CCN1CCC[C@H]1CNC(=O)c1c(O)c(Cl)cc(Cl)c1OC` [Raclopride], the “growth AUC normalised to DMSO control” value in assay [1] is 1; in assay [2], 0.983; in assay [3], 0.985; in assay [4] it was 0.951; in assay [5], 1.04; in assay [6] it was 1.04. For the same compound, the “growth AUC normalised to DMSO control” value in assay [7] is 0.994; in assay [8], 1.

As for `CC(C)NC(=N)NC(=N)Nc1ccc(Cl)cc1` [Proguanil hydrochloride], the “growth AUC normalised to DMSO control” value is 0.959 in assay [1]; 0.962 in assay [2]; 0.985 in assay [3]; 0.992 in assay [4]; 1 in assay [5]; 1.01 in assay [6]. For the same compound, the “growth AUC normalised to DMSO control” value in assay [7] is 0.988; in assay [8] it was 0.984.

As for `NS(=O)(=O)c1cc2c(cc1Cl)NCNS2(=O)=O` [Hydrochlorothiazide], the “growth AUC normalised to DMSO control” value was 1.02 in assay [1]; 0.994 in assay [2]; 1.05 in assay [3]; 1.01 in assay [4]; 0.981 in assay [5]; 0.997 in assay [6]. Also, the “growth AUC normalised to DMSO control” value is 0.996 in assay [7] and 1.02 in assay [8].

For the compound `CC[C@H]1OC(=O)[C@H](C)[C@@H](O[C@H]2C[C@@](C)(OC)[C@@H](O)[C@H](C)O2)[C@H](C)[C@@H](O[C@@H]2O[C@H](C)C[C@H](N(C)C)[C@H]2O)[C@](C)(OC)C[C@@H](C)C(=O)[C@H](C)[C@@H](O)[C@]1(C)O` [Clarithromycin], the “growth AUC normalised to DMSO control” value in assay [1] is 0.688 (active); in assay [2], 0.508 (active); in assay [3], 0.0231 (active); in assay [4] it was 0.799 (active); in assay [5] it was 0.0127 (active); in assay [6], 0.0156 (active). Moreover, the “growth AUC normalised to DMSO control” value in assay [7] was 0.744; in assay [8] it was 0.00712 (active).

Take `C[C@H](CCC(=O)O)[C@H]1CC[C@H]2[C@@H]3[C@@H](O)C[C@@H]4C[C@H](O)CC[C@]4(C)[C@H]3CC[C@]12C` [Urosiol]: the “growth AUC normalised to DMSO control” value is 0.971 in assay [1]; 1.02 in assay [2]; 1.04 in assay [3]; 1.01 in assay [4]; 1.02 in assay [5]; 1.02 in assay [6]. Moreover, the entries for the “growth AUC normalised to DMSO control” value in assay [7] and in assay [8] were 1 and 1.01, respectively.

As to `CC1(C)O[C@@H]2C[C@H]3[C@@H]4C[C@H](F)C5=CC(=O)C=C[C@]5(C)[C@H]4[C@@H](O)C[C@]3(C)[C@]2(C(=O)CO)O1` [Flunisolide], the “growth AUC normalised to DMSO control” value in assay [1] is 1.01; in assay [2], 1.05; in assay [3], 1.06; in assay [4], 0.984; in assay [5] it was 1.03; in assay [6] it was 1.05. The figures for the “growth AUC normalised to DMSO control” value in assay [7] and in assay [8] were 1 and 1.01, respectively.

The values above are taken from the supplement of paper PMC12350171.
